This passage reports Potency results from PubChem BioAssay (NCATS).

Inconclusive results are not listed. The source made the active and inactive calls. Calls follow the shape of the dose curve; as a rule, active = well fitted curve in the direction sought with a large enough effect; inconclusive = small, poorly fitted or top-dose-only effect, or another doubt; inactive = no such curve, though single readings can be large; an effect the other way counts as inactive or inconclusive.

Experiment [1] concerns the target Cytochrome P450 3A4 (Homo sapiens) (UniProt P08684). The experiment can be described thus: qHTS Assay for Inhibitors and Substrates of Cytochrome P450 3A4 (AID 884). Also: nearly all actives have a fitted effect of over 50% in size. Also: potency is read from the fitted curve at half-maximal effect. The method, boiled down:
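Luminescent readout of luciferin produced by CYP3A4 (20 nM) dealkylation of Luciferin-PPXE, 25 uM (its KM). NADPH-driven reaction ran 60 min at RT after 10 min compound preincubation; data scaled to 57 uM ketoconazole as 100% inhibition.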

The target is the same in experiment [2]. Kind of experiment: qHTS Assay for Activators of Cytochrome P450 3A4 (AID 885). Also: nearly all actives have a fitted effect of over 65% in size. The method, boiled down: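 CYP3A4 activity: Luciferin-PPXE O-dealkylation, 25uM substrate, 200mM KPO4, RT throughout. Read-out is luciferase luminescence; higher values reflect activation.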
Experiment [3] has as its target DNA dC->dU-editing enzyme APOBEC-3G (Homo sapiens) (UniProt Q9HC16). Kind of experiment: qHTS for inhibitors of Vif-A3G interactions: Validation (AID 588379). The method, boiled down: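 Yellow fluorescence (Ex 488, Em 500-530) of Vif-coexpressing HeLa A3G-eYFP cells, scanned by Acumen cytometer, reports blocked A3G degradation. Cells plated at 700/well overnight at 37 deg C before compound addition, then a further overnight compound incubation at 37 deg C.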

Experiment [4] deals with Luciferin 4-monooxygenase (Photinus pyralis) (UniProt P08659). Kind of experiment: Biochemical firefly luciferase enzyme assay for NPC (AID 624030).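 Also: purified P. pyralis luciferase at 10 nM with luciferin and ATP substrate; series mostly up to about 59 µM; nearly all actives have a fitted effect of over 70% in size.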 The method, boiled down:
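Purified P. pyralis luciferase at 10 nM in 50 mM Tris Acetate (final), luminescence read within 5 minutes of enzyme addition to compounds. Activity normalised to PTC124 versus DMSO; concentration-response curves classed by r2, magnitude and activity.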

Cytochrome P450 3A4 (Homo sapiens), sequence (P08684 whole entry, looked up): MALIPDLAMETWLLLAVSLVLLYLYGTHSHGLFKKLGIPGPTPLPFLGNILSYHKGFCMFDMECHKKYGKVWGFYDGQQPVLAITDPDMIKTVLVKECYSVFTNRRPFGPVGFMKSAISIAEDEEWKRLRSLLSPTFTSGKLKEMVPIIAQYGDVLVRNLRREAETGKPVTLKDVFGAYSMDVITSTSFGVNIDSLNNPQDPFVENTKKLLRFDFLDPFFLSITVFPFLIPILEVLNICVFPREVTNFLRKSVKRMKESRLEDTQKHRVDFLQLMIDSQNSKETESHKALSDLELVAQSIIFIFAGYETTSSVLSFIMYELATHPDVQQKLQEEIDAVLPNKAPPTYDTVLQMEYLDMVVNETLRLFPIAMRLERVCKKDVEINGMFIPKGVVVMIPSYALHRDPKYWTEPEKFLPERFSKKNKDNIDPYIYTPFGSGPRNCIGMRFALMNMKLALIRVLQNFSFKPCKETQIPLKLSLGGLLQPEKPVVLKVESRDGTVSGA
DNA dC->dU-editing enzyme APOBEC-3G (Homo sapiens), sequence (Q9HC16 whole entry, looked up): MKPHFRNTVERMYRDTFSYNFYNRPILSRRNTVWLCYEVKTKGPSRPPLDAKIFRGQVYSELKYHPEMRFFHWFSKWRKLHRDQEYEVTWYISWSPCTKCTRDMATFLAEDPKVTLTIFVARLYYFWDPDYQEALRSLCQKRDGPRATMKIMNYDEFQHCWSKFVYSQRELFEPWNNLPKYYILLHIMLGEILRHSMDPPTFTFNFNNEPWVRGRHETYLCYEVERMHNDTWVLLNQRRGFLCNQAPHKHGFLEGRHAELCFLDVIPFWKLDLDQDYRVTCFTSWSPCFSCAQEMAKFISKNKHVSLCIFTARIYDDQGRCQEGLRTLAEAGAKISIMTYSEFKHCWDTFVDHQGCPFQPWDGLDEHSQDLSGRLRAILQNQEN
Luciferin 4-monooxygenase (Photinus pyralis), sequence (P08659 whole entry, looked up): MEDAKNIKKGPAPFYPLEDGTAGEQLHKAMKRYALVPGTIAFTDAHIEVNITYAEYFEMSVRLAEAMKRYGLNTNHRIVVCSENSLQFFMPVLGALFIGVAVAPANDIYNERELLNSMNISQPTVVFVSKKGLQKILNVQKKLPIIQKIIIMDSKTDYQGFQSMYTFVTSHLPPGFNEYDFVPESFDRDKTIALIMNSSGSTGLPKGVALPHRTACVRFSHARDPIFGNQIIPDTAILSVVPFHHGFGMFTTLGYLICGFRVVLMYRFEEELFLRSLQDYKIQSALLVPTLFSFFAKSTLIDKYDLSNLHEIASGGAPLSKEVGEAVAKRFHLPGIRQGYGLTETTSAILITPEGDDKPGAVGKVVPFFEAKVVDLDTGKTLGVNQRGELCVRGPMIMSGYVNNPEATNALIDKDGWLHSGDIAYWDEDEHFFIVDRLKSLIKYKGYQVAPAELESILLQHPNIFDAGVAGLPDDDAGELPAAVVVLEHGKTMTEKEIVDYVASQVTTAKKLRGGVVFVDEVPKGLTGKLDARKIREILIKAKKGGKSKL

`Cc1ccc(C(=O)[C@@H]2[C@H]3C4COC(O4)C(=O)[C@@H]3[C@H]3C=Cc4ccccc4N32)cc1` (stereo not given in full): in experiment [1], the Potency was 25.1 µM (active). The Potency entry in experiment [2] and in experiment [3] was “inactive” each time.

`C=C1C(=O)OC2C[C@@]3(C)CCCC(=C)[C@@H]3CC12` (stereo not given in full): in experiment [1], the Potency is 10 µM (active). In addition, the Potency entry in experiment [2] and in experiment [3] was “inactive” each time.

As for `CC1=CC(=O)C2=C(C)CCC3C(C)C(=O)OC3C12` (stereo not given), the Potency entry in experiment [3] was “inactive”.

Turning to `COc1ccc(/C=C/C(=O)c2ccc(C)s2)cc1`, the Potency entry in experiment [1] and in experiment [3] was “inactive” throughout.

Turning to `CC(C)=CCC/C(C)=C\COc1c2ccoc2cc2oc(=O)ccc12`, the Potency in experiment [1] is 0.794 µM (active). Moreover, the Potency entry in experiment [3] is “inactive”.

With `O=c1cc(-c2ccccc2)oc2cc(O[C@@H]3O[C@H](CO)[C@@H](O)[C@H](O)[C@H]3O)c(O)c(O)c12`, the Potency result in experiment [1] and in experiment [3] was “inactive” each time.

As to `COc1ccc(-c2coc3cc(OC4OC(CO)C(O)C(O)C4O)cc(O)c3c2=O)cc1` (stereo not given), the Potency result in experiment [1] and in experiment [3] was “inactive” in each case.

For the compound `CC1CC2(C)Oc3ccccc3C3OCC1(COC(=O)Nc1ccccc1)C(C)C32` (stereo not given), the Potency in experiment [1] was 10 µM (active). For the same compound, the Potency result in experiment [2] and in experiment [3] was “inactive” throughout.

For the compound `CC(C)c1ccc2c(c1)CC[C@@H]1[C@@](C)(CN)CCC[C@]21C`, the Potency entry in experiment [3] is “inactive”.

Turning to `CC(=O)Oc1ccc(/C=C/C(=O)CC2OC(Oc3cc(OC(C)=O)c4c(c3)O[C@@H](c3ccc(OC(C)=O)cc3)CC4=O)C(OC(C)=O)C(OC(C)=O)C2OC(C)=O)cc1` (stereo not given in full), the Potency entry in experiment [1] and in experiment [3] was “inactive” throughout.

For `C=C(CO)C1Cc2c(ccc3c2OC2COc4cc(OC)c(OC)cc4C2C3=O)O1` (stereo not given), the Potency result in experiment [3] was “inactive”.

Turning to `O=C(/C=C/c1ccc2c(c1)OCO2)c1cccs1`, the Potency in experiment [1] is 0.501 µM (active). Moreover, the Potency result in experiment [2] and in experiment [3] was “inactive” in each case.

For the compound `CNC(=O)Oc1ccc2c(c1)C1(C)CCN(C)C1N2C` (stereo not given), the Potency entry in experiment [1] and in experiment [3] was “inactive” each time.

Turning to `CC(=O)OCC1OC(Oc2cc(OC(C)=O)c3c(=O)cc(-c4ccc(OC(C)=O)c(OC(C)=O)c4)oc3c2)C(OC(C)=O)C(OC(C)=O)C1OC(C)=O` (stereo not given), the Potency in experiment [1] was 3.98 µM (active). The Potency entry in experiment [2] and in experiment [3] was “inactive” each time.

On to `O=c1cc(-c2cccc(O)c2)oc2cccc(O)c12`, for which the Potency in experiment [1] is 7.94 µM (active). The Potency result in experiment [2] and in experiment [3] was “inactive” throughout.

In the case of `CC(C)=CCC/C(C)=C/COc1c2occc2cc2ccc(=O)oc12`, the Potency in experiment [1] is 1.26 µM (active). For the same compound, the Potency entry in experiment [2] and in experiment [3] was “inactive” in each case.

Consider `CC(=O)OC1CCC2(C)C(CCC3(C)C2C(=O)C=C2C4CC(C)(C(=O)OCCN5CCCCC5)CCC4(C)CCC23C)C1(C)C` (stereo not given), for which the Potency entry in experiment [1] and in experiment [3] was “inactive” in each case.

Turning to `OC1CCC2Cc3ccccc3N=C12` (stereo not given), the Potency entry in experiment [1] and in experiment [3] was “inactive” in each case.

For the compound `CC1(C)S[C@H]2[C@@H](NC(=O)C(N)c3ccccc3)C(=O)N2[C@H]1C(=O)O` (stereo not given in full), the Potency entry in experiment [3] was “inactive”.

As to `COc1ccc2c(c1OC)C(Cc1ccccc1)N1CCc3cc4c(cc3C1C2)OCO4` (stereo not given), in experiment [1], the Potency is 1 µM (active). For the same compound, the Potency result in experiment [2] and in experiment [3] was “inactive” in each case.

As to `CC1(C)CC[C@]2(C(=O)O)CC[C@]3(C)C(=CCC4[C@@]5(C)CC[C@H](O)C(C)(C)[C@@H]5CC[C@]43C)C2C1` (stereo not given in full), the Potency result in experiment [1] and in experiment [3] was “inactive” in each case.

As to `C=C(CO)C1Cc2c(ccc3c(=O)c4c(oc23)COc2cc(OC)c(OC)cc2-4)O1` (stereo not given), the Potency result in experiment [1] and in experiment [3] was “inactive” each time.

For the compound `O=C(/C=C/c1ccc(OCc2ccccc2)cc1)c1cccs1`, the Potency result in experiment [1] and in experiment [3] was “inactive” in each case.

As for `C[C@H]1[C@H](C)CC[C@]2(C(=O)O)CC[C@]3(C)C(=CCC4[C@@]5(C)CC[C@H](O)C(C)(C)[C@@H]5CC[C@]43C)[C@H]12` (stereo not given in full), the Potency entry in experiment [3] was “inactive”.

For the compound `CC12CCC3c4ccc(O)cc4CCC3C1CCC2=O` (stereo not given), the Potency entry in experiment [3] and in experiment [4] was “inactive” each time.

Consider `C[C@@H]1O[C@@H](OC[C@H]2O[C@@H](Oc3c(-c4cccc(O)c4O)oc4cc(O)cc(O)c4c3=O)[C@H](O)[C@@H](O)[C@@H]2O)[C@H](O)[C@H](O)[C@H]1O`, for which the Potency entry in experiment [1] and in experiment [3] was “inactive” each time.

As for `COC(=O)CC[C@@H](C)[C@H]1CC[C@H]2[C@@H]3CC[C@@H]4C[C@H](O)CC[C@]4(C)[C@H]3C[C@H](O)[C@]12C`, the Potency entry in experiment [1] and in experiment [3] was “inactive” each time.

Regarding `CC[C@]12CCCN3CCc4c(n(c5ccccc45)C(=O)C1)[C@H]32`, the Potency entry in experiment [3] is “inactive”.

Turning to `C[C@H](CCC(=O)O)[C@H]1CC[C@@H]2[C@H]3CC[C@H]4C[C@H](O)CC[C@]4(C)[C@@H]3CC[C@@]21C`, the Potency result in experiment [3] is “inactive”.

Regarding `O=C(Cc1ccc(Cl)cc1)c1c(O)cc(O)cc1O`, the Potency in experiment [1] was 5.01 µM (active). In addition, the Potency result in experiment [2] and in experiment [3] was “inactive” each time.

For the compound `Cc1cccc(-c2cc(=O)c3cc(C)ccc3o2)c1`, the Potency in experiment [1] is 3.98 µM (active). Further, the Potency result in experiment [2] and in experiment [3] was “inactive” each time.

For the compound `O=c1c(O)c(-c2ccc(O)c(O)c2)oc2c(OC[C@@H]3O[C@@H](O)[C@@H](O)[C@H](O)[C@H]3O)c(O)cc(O)c12`, the Potency entry in experiment [1] and in experiment [3] was “inactive” in each case.

As to `COc1ccccc1CC(Cc1nc2ccccc2[nH]1)c1nc2ccccc2[nH]1` (stereo not given), the Potency in experiment [1] is 1.58 µM (active). Further, the Potency entry in experiment [2] and in experiment [3] was “inactive” each time.
